We go through 7 sequences from publication PMC7862700, “An all-to-all approach to the identification of sequence-specific readers for epigenetic DNA modifications on cytosine”.

Assay in all cases: DAPPL (digital affinity profiling via proximity ligation, sequencing); 10 mM Tris-HCl pH 7.5, 50 mM NaCl, 1 mM DTT, 4% glycerol, room temperature, 30 min; GST-TFs on glutathione beads, 16-mer random dsDNA library, 0.1% formaldehyde crosslink after washing; high values mean tight binding
Details in all cases: protein: recombinant; tags: N-terminal GST; dsDNA, one strand shown

Experiment [1] concerns the target T1, FLI1 (Homo sapiens, UniProt Q01543 1-452).
T1 sequence: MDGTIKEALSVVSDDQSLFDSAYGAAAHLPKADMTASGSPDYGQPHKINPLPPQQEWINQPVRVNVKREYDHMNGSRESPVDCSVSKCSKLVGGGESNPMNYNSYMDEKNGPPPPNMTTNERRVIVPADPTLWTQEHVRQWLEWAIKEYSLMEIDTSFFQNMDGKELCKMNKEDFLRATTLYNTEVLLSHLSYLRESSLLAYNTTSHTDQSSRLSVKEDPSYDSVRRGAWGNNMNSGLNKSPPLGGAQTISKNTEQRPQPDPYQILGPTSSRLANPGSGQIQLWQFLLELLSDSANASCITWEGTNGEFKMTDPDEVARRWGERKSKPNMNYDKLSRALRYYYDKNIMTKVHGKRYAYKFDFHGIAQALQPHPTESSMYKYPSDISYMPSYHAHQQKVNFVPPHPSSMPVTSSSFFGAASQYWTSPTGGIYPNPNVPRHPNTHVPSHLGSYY
The procedure, abridged: (§1)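 Pools were built from human transcription factors expressed in yeast as GST fusions, captured on glutathione beads and DNA-barcoded, along with a tag-only sample. Incubation with 200 nmole of a 16-mer random double-stranded DNA library lasted 30 min at room temperature in Tris/NaCl/DTT/glycerol buffer, and was followed by washing, 0.1% formaldehyde crosslinking, proximity ligation, PCR amplification and Illumina NextSeq500 sequencing. Binding signal is the quotient of each hexamer's read frequency for a factor and its frequency for the tag-only sample.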

For experiment [2], the target named is T2, ELK1 (Homo sapiens, UniProt P19419 1-428).
T2 sequence: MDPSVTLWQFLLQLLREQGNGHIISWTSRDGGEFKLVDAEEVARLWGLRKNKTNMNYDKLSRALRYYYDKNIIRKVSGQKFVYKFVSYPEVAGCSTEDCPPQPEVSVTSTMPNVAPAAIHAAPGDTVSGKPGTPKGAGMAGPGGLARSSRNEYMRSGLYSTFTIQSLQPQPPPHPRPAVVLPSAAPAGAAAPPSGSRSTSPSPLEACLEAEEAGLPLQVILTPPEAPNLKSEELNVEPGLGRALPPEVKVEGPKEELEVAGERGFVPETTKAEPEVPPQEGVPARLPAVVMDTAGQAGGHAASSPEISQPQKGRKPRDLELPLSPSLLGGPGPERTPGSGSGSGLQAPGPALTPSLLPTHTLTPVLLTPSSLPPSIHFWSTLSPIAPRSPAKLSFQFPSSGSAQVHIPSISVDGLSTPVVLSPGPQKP
An outline of the steps: as §1

In experiment [3] the target is T3, GABPA (Homo sapiens, UniProt Q06546 1-454).
T3 sequence: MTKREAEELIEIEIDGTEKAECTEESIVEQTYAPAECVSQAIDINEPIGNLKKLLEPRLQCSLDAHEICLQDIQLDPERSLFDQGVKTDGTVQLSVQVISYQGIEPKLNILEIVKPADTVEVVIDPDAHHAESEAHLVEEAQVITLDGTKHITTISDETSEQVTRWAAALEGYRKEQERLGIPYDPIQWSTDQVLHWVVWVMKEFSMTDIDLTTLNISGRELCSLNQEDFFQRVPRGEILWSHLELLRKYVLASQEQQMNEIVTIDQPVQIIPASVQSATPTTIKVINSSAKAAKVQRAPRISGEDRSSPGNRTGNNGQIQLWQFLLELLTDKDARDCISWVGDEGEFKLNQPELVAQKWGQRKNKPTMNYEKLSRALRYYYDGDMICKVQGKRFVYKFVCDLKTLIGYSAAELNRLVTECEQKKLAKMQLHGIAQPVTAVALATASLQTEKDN
The procedure, abridged:
as §1

The target in experiment [4] is T4, ERG (Homo sapiens, UniProt P11308 1-479).
T4 sequence: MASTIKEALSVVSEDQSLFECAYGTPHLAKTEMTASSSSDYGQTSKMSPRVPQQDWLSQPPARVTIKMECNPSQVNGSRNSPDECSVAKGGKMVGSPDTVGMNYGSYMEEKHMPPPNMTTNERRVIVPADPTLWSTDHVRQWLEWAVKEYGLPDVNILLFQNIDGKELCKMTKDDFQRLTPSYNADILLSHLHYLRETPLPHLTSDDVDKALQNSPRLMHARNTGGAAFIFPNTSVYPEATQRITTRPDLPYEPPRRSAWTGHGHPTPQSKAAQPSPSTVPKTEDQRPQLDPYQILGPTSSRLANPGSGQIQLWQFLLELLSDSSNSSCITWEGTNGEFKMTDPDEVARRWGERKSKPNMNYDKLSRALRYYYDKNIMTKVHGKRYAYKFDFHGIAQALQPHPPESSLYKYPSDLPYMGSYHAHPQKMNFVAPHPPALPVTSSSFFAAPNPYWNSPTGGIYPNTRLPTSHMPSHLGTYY
An outline of the steps:
as §1

Experiment [5] addresses ELF1 (Homo sapiens, UniProt P32519 1-619). The procedure, abridged: as §1
Experiment [6] addresses T5, EHF (Homo sapiens, UniProt Q9NZC4 1-300).
T5 sequence: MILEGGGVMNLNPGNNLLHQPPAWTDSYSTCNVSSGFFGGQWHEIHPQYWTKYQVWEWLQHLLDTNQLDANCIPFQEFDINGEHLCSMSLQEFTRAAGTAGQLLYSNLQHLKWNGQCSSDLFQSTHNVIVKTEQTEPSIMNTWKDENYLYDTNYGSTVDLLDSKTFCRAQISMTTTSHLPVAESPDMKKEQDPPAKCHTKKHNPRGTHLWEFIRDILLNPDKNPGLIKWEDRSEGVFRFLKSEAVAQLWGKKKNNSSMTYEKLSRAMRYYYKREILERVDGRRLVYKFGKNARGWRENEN
An outline of the steps: as §1

In experiment [7] the target is SPI1 (Homo sapiens, UniProt P17947 1-270). The procedure, abridged:
as §1

In experiment [8] the target is SPIB (Homo sapiens, UniProt Q01892 1-262). The procedure, abridged: as §1
Experiment [9] deals with T6, ELK3 (Homo sapiens, UniProt P41970 1-407).
T6 sequence: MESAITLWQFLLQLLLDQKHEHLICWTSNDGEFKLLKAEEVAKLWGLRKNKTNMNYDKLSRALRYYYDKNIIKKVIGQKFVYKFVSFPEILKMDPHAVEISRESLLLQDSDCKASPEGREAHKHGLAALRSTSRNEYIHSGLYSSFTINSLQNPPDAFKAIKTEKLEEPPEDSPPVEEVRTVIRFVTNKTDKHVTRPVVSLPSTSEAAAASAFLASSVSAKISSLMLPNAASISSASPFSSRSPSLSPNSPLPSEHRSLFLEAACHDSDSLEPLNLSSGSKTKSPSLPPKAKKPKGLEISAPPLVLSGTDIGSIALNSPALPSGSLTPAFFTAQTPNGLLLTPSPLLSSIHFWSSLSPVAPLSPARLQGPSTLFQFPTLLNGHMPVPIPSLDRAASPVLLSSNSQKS
An outline of the steps: as §1

Chain of SPIB (Q01892 whole entry): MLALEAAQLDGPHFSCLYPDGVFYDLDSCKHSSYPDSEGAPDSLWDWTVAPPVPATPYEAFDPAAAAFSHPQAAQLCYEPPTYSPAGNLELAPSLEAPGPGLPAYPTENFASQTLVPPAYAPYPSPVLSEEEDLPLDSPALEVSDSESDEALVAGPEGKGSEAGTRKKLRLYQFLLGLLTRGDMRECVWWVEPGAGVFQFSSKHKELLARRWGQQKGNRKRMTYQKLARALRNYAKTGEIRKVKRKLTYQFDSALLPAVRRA
Chain of ELF1 (P32519 whole entry): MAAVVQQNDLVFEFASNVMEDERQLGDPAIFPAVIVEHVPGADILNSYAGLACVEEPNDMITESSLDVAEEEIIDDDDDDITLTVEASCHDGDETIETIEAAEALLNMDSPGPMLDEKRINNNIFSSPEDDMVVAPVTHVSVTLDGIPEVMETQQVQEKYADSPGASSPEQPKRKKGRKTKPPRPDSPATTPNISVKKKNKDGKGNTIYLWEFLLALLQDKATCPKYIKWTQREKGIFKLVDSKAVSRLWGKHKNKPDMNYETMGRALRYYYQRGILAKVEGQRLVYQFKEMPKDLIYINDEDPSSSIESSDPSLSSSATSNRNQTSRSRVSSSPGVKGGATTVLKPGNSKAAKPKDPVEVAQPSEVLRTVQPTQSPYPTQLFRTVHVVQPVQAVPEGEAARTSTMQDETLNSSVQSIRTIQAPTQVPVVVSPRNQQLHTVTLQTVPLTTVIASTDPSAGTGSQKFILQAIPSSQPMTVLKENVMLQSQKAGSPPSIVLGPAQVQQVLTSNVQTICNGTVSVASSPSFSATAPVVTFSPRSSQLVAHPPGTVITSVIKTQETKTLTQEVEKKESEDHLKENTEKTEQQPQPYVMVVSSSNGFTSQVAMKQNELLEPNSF

As for TGGATG, the binding signal is 1.33 fold enrichment (6-mer frequency, TF over GST control) in experiment [1]; 1.37 fold enrichment (6-mer frequency, TF over GST control) in [2]; 1.47 fold enrichment (6-mer frequency, TF over GST control) in [3]; 1.32 fold enrichment (6-mer frequency, TF over GST control) in experiment [4]; 1.48 fold enrichment (6-mer frequency, TF over GST control) in experiment [5]; 1.5 fold enrichment (6-mer frequency, TF over GST control) in [6]. The binding signal in [7] was 1.37 fold enrichment (6-mer frequency, TF over GST control); in [8], 1.64 fold enrichment (6-mer frequency, TF over GST control); in experiment [9] it was 1.49 fold enrichment (6-mer frequency, TF over GST control).
For TTTGCG, the binding signal in experiment [1] is 1.27 fold enrichment (6-mer frequency, TF over GST control); in experiment [2], 1.29 fold enrichment (6-mer frequency, TF over GST control); in experiment [3], 1.26 fold enrichment (6-mer frequency, TF over GST control); in experiment [4], 1.14 fold enrichment (6-mer frequency, TF over GST control); in [5], 1.27 fold enrichment (6-mer frequency, TF over GST control); in experiment [6] it was 1.19 fold enrichment (6-mer frequency, TF over GST control). In addition, the binding signal in experiment [7] was 1.32 fold enrichment (6-mer frequency, TF over GST control); in experiment [8], 1.19 fold enrichment (6-mer frequency, TF over GST control); in experiment [9] it was 1.11 fold enrichment (6-mer frequency, TF over GST control).
On to TTACAC, for which the binding signal was 1.28 fold enrichment (6-mer frequency, TF over GST control) in experiment [1]; 1.26 fold enrichment (6-mer frequency, TF over GST control) in experiment [2]; 1.18 fold enrichment (6-mer frequency, TF over GST control) in experiment [3]; 1.27 fold enrichment (6-mer frequency, TF over GST control) in experiment [4]; 1.3 fold enrichment (6-mer frequency, TF over GST control) in [5]; 1.39 fold enrichment (6-mer frequency, TF over GST control) in experiment [6]. The binding signal is 1.13 fold enrichment (6-mer frequency, TF over GST control) in experiment [7]; 1.21 fold enrichment (6-mer frequency, TF over GST control) in [8]; 1.31 fold enrichment (6-mer frequency, TF over GST control) in experiment [9].
Regarding TGCGCT, the binding signal in experiment [1] is 1.27 fold enrichment (6-mer frequency, TF over GST control); in [2] it was 1.3 fold enrichment (6-mer frequency, TF over GST control); in experiment [3], 1.13 fold enrichment (6-mer frequency, TF over GST control); in experiment [4], 1.25 fold enrichment (6-mer frequency, TF over GST control); in [5], 1.19 fold enrichment (6-mer frequency, TF over GST control); in [6] it was 1.25 fold enrichment (6-mer frequency, TF over GST control). For the same sequence, the binding signal was 1.11 fold enrichment (6-mer frequency, TF over GST control) in experiment [7]; 1.31 fold enrichment (6-mer frequency, TF over GST control) in experiment [8]; 1.25 fold enrichment (6-mer frequency, TF over GST control) in experiment [9].
As for CCAATA, the binding signal is 1.24 fold enrichment (6-mer frequency, TF over GST control) in experiment [1]; 1.17 fold enrichment (6-mer frequency, TF over GST control) in [2]; 1.25 fold enrichment (6-mer frequency, TF over GST control) in experiment [3]; 1.26 fold enrichment (6-mer frequency, TF over GST control) in experiment [4]; 1.25 fold enrichment (6-mer frequency, TF over GST control) in experiment [5]; 1.25 fold enrichment (6-mer frequency, TF over GST control) in experiment [6]. Moreover, the binding signal is 1.2 fold enrichment (6-mer frequency, TF over GST control) in experiment [7]; 1.24 fold enrichment (6-mer frequency, TF over GST control) in [8]; 1.28 fold enrichment (6-mer frequency, TF over GST control) in [9].
For the sequence CGATTC, the binding signal in experiment [1] was 1.31 fold enrichment (6-mer frequency, TF over GST control); in experiment [2], 1.21 fold enrichment (6-mer frequency, TF over GST control); in experiment [3], 1.23 fold enrichment (6-mer frequency, TF over GST control); in experiment [4], 1.12 fold enrichment (6-mer frequency, TF over GST control); in [5] it was 1.24 fold enrichment (6-mer frequency, TF over GST control); in experiment [6], 1.17 fold enrichment (6-mer frequency, TF over GST control). Further, the binding signal in experiment [7] was 1.2 fold enrichment (6-mer frequency, TF over GST control); in experiment [8], 1.24 fold enrichment (6-mer frequency, TF over GST control); in experiment [9], 1.15 fold enrichment (6-mer frequency, TF over GST control).
Take AAAGCA: the binding signal is 1.01 fold enrichment (6-mer frequency, TF over GST control) in experiment [1]; 1.04 fold enrichment (6-mer frequency, TF over GST control) in experiment [2]; 1.15 fold enrichment (6-mer frequency, TF over GST control) in experiment [3]; 1.09 fold enrichment (6-mer frequency, TF over GST control) in experiment [4]; 1.04 fold enrichment (6-mer frequency, TF over GST control) in experiment [5]; 1.02 fold enrichment (6-mer frequency, TF over GST control) in experiment [6]. Also, the binding signal in experiment [7] was 1.1 fold enrichment (6-mer frequency, TF over GST control); in experiment [8] it was 1.08 fold enrichment (6-mer frequency, TF over GST control); in [9] it was 1.05 fold enrichment (6-mer frequency, TF over GST control).
